Data as given in PubChem BioAssay (NCATS).
Inconclusive results are not listed. A call without a number means that no potency is given here. Active and inactive are the calls of the source. Unless noted, the call rests on the fitted dose curve; in most records, active means well fitted curve in the direction sought with a large enough effect; inconclusive means small, poorly fitted or top-dose-only effect, or another doubt; inactive means no such curve, though single readings can be large; an effect the other way counts as inactive or inconclusive.

What was measured:
[1] = Validation of Assay for Modulators of Lamin A Splicing (AID 1459; active means well fitted curve in the direction sought with a large enough effect in the signal ratio; the % refers to the signal ratio;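 further: cells exposed to compound for two days before reading; ratio rise marks activators and ratio drop marks inhibitors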)
Summary of the method: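 S3 HeLa cells stably expressing a lamin A-EGFP splicing minigene and DsRed2 were seeded at 600 cells/well in Opti-MEM with 2% FBS, pin-dosed, and incubated 48 hrs at 37 °C, 5% CO2. Laser-scanning cytometry (488 nm) gave GFP/RFP total intensity ratio.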

[2] = target: DNA repair nuclease/redox regulator APEX1 (Homo sapiens) (UniProt P27695); assay: qHTS Validation Assay for Inhibitors of the Human Apurinic/apyrimidinic Endonuclease 1 (APE1) (AID 1705;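 further: TAMRA fluorescence gain over two minutes as APE1 cuts a quenched THF abasic duplex; series mostly up to about 57 µM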)
Summary of the method: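 Human APE1 was preincubated with compound for 15 min at room temperature, then 50 nM (final) THF-abasic double-stranded DNA substrate bearing 5'-TAMRA and 3'-BHQ-2 was added. Incision-driven fluorescence rise (ex 525/em 598 nm) was read kinetically.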

[3] = Counterscreen for APE1 Inhibitors: Fluorescent Dye Displacement Validation Assay (AID 1707)
Summary of the method: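 Signal: ThO fluorescence (ex 480 nm/em 540 nm) on binding 50 nM dsDNA; displacement by test compound reduces it. Conditions: 250 nM dye, 50 mM Tris-HCl pH7.5, 2 mM MgCl2, 50mM NaCl, 0.01% Tween-20.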

[4] = target: Endonuclease 4 (Escherichia coli (strain K12)) (UniProt P0A6C1); assay: Counterscreen for APE1 Inhibitors: qHTS Validation Assay for Inhibitors of Endonuclease IV (AID 1708)
Summary of the method: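 Incision of a double-stranded 50 nM TAMRA/BHQ-2 abasic substrate was followed kinetically (525/598 nm, reads every 60 s) after 15 min enzyme–compound preincubation with 2 nM EndoIV in pH 7.5 Tris buffer with MgCl2, DTT and Tween-20; concentration-response format.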

[5] = qHTS for differential inhibitors of proliferation of Plasmodium falciparum line 7G8 (AID 1815);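 further: parasite growth measured after three days of incubation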; further: potency means the concentration at half of the fitted maximal effect
[6] = qHTS for differential inhibitors of proliferation of Plasmodium falciparum line GB4 (AID 1816); settings: Potency: Plasmodium falciparum GB4 proliferation inhibition;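 further: parasite growth measured after 72 h incubation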; further: potency means the concentration at half of the fitted maximal effect
[7] = qHTS for differential inhibitors of proliferation of Plasmodium falciparum line 3D7 (AID 1876); further: potency means the concentration at half of the fitted maximal effect
[8] = qHTS for differential inhibitors of proliferation of Plasmodium falciparum line D10 (AID 1877);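 further: parasites grown with compound for 72 h before DNA staining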; further: potency means the concentration at half of the fitted maximal effect
[9] = qHTS for differential inhibitors of proliferation of Plasmodium falciparum line Dd2 (AID 1882); settings: Potency: Plasmodium falciparum Dd2 proliferation inhibition; further: nearly all actives have a fitted effect of over 65% in size; further: potency means the concentration at half of the fitted maximal effect
Summary of the method: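 SYBR Green DNA fluorescence (ex 485, em 535 nm) after overnight lysis quantifies parasite growth; compound exposure lasted 72 h at 37 C on infected red cells at 2.5% hematocrit, 0.3% parasitemia (final). Artemisinin 0.29 uM and vehicle wells define normalization.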

[10] = qHTS for differential inhibitors of proliferation of Plasmodium falciparum line W2 (AID 1883); settings: Potency: Plasmodium falciparum W2 proliferation inhibition;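 further: parasites grown with compound for 72 h before lysis and staining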; further: potency means the concentration at half of the fitted maximal effect
[11] = qHTS for differential inhibitors of proliferation of Plasmodium falciparum line HB3 (AID 1886); settings: Potency: Plasmodium falciparum HB3 proliferation inhibition;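 further: parasites grown with compound for 72 h before SYBR Green readout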; further: potency means the concentration at half of the fitted maximal effect
[12] = qHTS Assay for Modulators of Human Peripheral Myelin Protein 22 (PMP22) Expression/Activity (AID 1967; active means well fitted curve in the direction sought with a large enough effect in the signal ratio; the % refers to the signal ratio)
Summary of the method: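 MSC80 mouse Schwann cells stably carrying Pmp22 promoter–green click beetle luciferase plus EF-alpha–red luciferase control were dosed for 24h at 37 °C. Dual-colour luminescence was filter-overlap corrected; %Activity came from green/red ratio versus untreated cells.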

[13] = target: Alpha-galactosidase A (Homo sapiens) (UniProt P06280); assay: Counterscreen for Glucocerebrosidase Inhibitors: qHTS Assay for Human alpha-Galactosidase at pH 4.5 (AID 992)
Summary of the method: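 Citrate buffer pH 4.5, Tween-20 0.005%. Enzyme 2 nM, substrate 80 uM, 20 min RT. Stop pH 10. Fluorescence Ex 365/Em 440. AC50 by Hill fit.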

[14] = target: alpha-glucosidase (Oryza sativa, rice) (UniProt Q653V4); assay: Counterscreen for Glucocerebrosidase Inhibitors: qHTS Assay for Rice alpha-Glucosidase at pH 5.0 (AID 997)
Summary of the method: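 Endpoint fluorogenic assay at pH 5.0: compounds (0.7 nM to 77 uM) titrated against 4 nM rice enzyme and 400 uM 4-MU-alpha-glucoside for 20 min at room temperature; NaOH/glycine stop, read ex 365/em 440 nm, Hill-fitted AC50.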

[15] = target: Alpha-galactosidase (Coffea arabica) (UniProt Q42656); assay: Counterscreen for Glucocerebrosidase Inhibitors: qHTS Assay for Coffee Bean alpha-Galactosidase at pH 5.9 (AID 998)
Summary of the method: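 Fluorogenic 4-MU substrate hydrolysis, 80 uM substrate and 2 nM coffee bean alpha-galactosidase, pH 5.9 citrate buffer, 20 min at room temperature, then NaOH/glycine stop. Titration 0.7 nM–77 uM, normalized to no-enzyme and enzyme controls, AC50 via Hill equation.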

Sequence of Alpha-galactosidase A (Homo sapiens) (P06280 whole entry, looked up): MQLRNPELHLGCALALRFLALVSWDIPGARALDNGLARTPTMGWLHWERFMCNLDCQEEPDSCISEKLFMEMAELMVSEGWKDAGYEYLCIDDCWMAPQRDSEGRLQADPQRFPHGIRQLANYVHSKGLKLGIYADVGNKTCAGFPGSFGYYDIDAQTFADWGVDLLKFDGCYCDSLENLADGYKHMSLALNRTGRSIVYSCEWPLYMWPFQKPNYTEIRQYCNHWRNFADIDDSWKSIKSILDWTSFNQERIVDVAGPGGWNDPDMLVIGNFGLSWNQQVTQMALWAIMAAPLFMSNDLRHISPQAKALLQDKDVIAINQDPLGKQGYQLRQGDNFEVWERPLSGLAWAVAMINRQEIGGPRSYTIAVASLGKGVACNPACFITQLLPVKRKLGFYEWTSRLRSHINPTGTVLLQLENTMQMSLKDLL
Sequence of DNA repair nuclease/redox regulator APEX1 (Homo sapiens) (P27695 whole entry, looked up): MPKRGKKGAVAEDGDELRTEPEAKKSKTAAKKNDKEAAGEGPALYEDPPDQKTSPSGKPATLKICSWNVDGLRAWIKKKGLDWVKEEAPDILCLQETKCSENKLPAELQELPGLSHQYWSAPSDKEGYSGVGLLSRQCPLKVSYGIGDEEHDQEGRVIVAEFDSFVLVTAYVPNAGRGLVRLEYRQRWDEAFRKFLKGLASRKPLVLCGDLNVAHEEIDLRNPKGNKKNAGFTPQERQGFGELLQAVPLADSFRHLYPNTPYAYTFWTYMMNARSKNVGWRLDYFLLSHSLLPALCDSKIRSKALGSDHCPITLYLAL
Sequence of Alpha-galactosidase (Coffea arabica) (Q42656 whole entry, looked up): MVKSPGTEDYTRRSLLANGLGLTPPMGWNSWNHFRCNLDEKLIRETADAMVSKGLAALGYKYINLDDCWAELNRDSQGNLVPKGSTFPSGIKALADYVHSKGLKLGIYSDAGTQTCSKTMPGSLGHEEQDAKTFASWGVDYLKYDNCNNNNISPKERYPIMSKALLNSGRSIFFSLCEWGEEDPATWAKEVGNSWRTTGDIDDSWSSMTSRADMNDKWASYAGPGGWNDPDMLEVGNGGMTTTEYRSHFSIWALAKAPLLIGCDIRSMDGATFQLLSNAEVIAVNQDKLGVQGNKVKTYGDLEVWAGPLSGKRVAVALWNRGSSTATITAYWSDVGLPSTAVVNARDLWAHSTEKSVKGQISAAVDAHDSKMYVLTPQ

Oc1ccc2c3c1O[C@H]1c4oc5ccccc5c4C[C@@]4(O)C(C2)N(CC2CC2)CCC314 (some centres not stated)
outcome [1]: inactive | Potency [2]: inactive | Potency [3]: inactive | Potency [4]: inactive | Potency [5]: 8.91 µM (active) | Potency [6]: 3.16 µM (active) | Potency [7]: 7.94 µM (active) | Potency [8]: 12.6 µM (active) | Potency [9]: 10 µM (active) | Potency [10]: 3.16 µM (active) | Potency [11]: 11.2 µM (active)

CCCN1CCCC2Cc3[nH]ncc3CC21 (configuration not stated)
outcome [1]: inactive | Potency [2]: inactive | Potency [3]: inactive | Potency [4]: inactive | Potency [5]: inactive | Potency [6]: inactive | Potency [7]: inactive | Potency [8]: inactive | Potency [9]: inactive | Potency [11]: inactive | outcome [12]: inactive

C[C@H](Cc1ccc2c(c1)OC(C(=O)O)(C(=O)O)O2)NC[C@H](O)c1cccc(Cl)c1
outcome [1]: inactive | Potency [2]: inactive | Potency [3]: inactive | Potency [4]: inactive | Potency [5]: inactive | Potency [6]: inactive | Potency [7]: inactive | Potency [8]: inactive | Potency [9]: inactive | Potency [10]: inactive | Potency [11]: inactive | outcome [12]: inactive

NC(=O)c1cc(N2CC2)c([N+](=O)[O-])cc1[N+](=O)[O-]
outcome [13]: inactive | outcome [14]: inactive | outcome [15]: inactive | outcome [1]: inactive | Potency [2]: inactive | Potency [3]: inactive | Potency [4]: inactive | Potency [5]: inactive | Potency [7]: inactive | Potency [8]: inactive | Potency [9]: inactive | Potency [11]: inactive

NCCc1ccc(S(=O)(=O)F)cc1
outcome [13]: inactive | outcome [14]: inactive | outcome [15]: inactive | outcome [1]: inactive | Potency [2]: inactive | Potency [3]: inactive | Potency [4]: inactive | Potency [5]: inactive | Potency [6]: inactive | Potency [7]: inactive | Potency [8]: inactive | Potency [9]: inactive | Potency [11]: inactive | outcome [12]: inactive

CC1OC1P(=O)(O)O (configuration not stated)
outcome [1]: inactive | Potency [2]: inactive | Potency [3]: inactive | Potency [4]: inactive | Potency [5]: inactive | Potency [6]: inactive | Potency [7]: inactive | Potency [8]: inactive | Potency [9]: inactive | Potency [10]: inactive | Potency [11]: inactive

C[N+]1(C)CCOC(O)(c2ccc(-c3ccc(C4(O)C[N+](C)(C)CCO4)cc3)cc2)C1 (configuration not stated)
outcome [1]: inactive | Potency [2]: inactive | Potency [3]: inactive | Potency [4]: inactive | Potency [5]: inactive | Potency [8]: inactive | Potency [9]: inactive | outcome [12]: inactive

C[C@@H]1O[C@H](C[N+](C)(C)C)CS1
outcome [13]: inactive | outcome [14]: inactive | outcome [15]: inactive | outcome [1]: inactive | Potency [2]: inactive | Potency [3]: inactive | Potency [4]: inactive | Potency [5]: inactive | Potency [6]: inactive | Potency [7]: inactive | Potency [8]: inactive | Potency [9]: inactive | Potency [10]: inactive | Potency [11]: inactive | outcome [12]: inactive

NCCCP(=O)(O)O
outcome [13]: inactive | outcome [14]: inactive | outcome [15]: inactive | outcome [1]: inactive | Potency [2]: inactive | Potency [3]: inactive | Potency [4]: inactive | Potency [5]: inactive | Potency [6]: inactive | Potency [7]: inactive | Potency [8]: inactive | Potency [9]: inactive | Potency [10]: inactive | Potency [11]: inactive

COc1ccc2c(c1)C13CCCCC1C(C2)N(C)CC3 (configuration not stated)
outcome [1]: inactive | Potency [2]: inactive | Potency [3]: inactive | Potency [4]: inactive | Potency [5]: 3.16 µM (active) | Potency [8]: inactive | Potency [10]: 0.891 µM (active)

OCc1cnc[nH]1
outcome [13]: inactive | outcome [14]: inactive | outcome [15]: inactive | outcome [1]: inactive | Potency [2]: inactive | Potency [3]: inactive | Potency [4]: inactive | Potency [6]: 7.94 µM (active) | Potency [9]: inactive | Potency [11]: 10 µM (active)

NCC(CP(=O)(O)O)c1ccc(Cl)cc1 (configuration not stated)
outcome [1]: inactive | Potency [2]: inactive | Potency [3]: inactive | Potency [5]: inactive | Potency [6]: inactive | Potency [7]: inactive | Potency [8]: inactive | Potency [9]: inactive | Potency [10]: inactive | Potency [11]: inactive

C#CCN[C@H](C)Cc1ccccc1
outcome [1]: inactive | Potency [2]: inactive | Potency [3]: inactive | Potency [4]: inactive | Potency [5]: inactive | Potency [6]: inactive | Potency [7]: inactive | Potency [8]: inactive | Potency [9]: inactive | Potency [10]: inactive | Potency [11]: inactive | outcome [12]: inactive

N[C@@H](CCl)C(=O)O
outcome [1]: inactive | Potency [2]: inactive | Potency [3]: inactive | Potency [4]: inactive | Potency [5]: inactive | Potency [6]: inactive | Potency [7]: inactive | Potency [8]: inactive | Potency [9]: inactive | Potency [11]: inactive

COc1ccc2[nH]cc(CCN)c2c1
outcome [13]: inactive | outcome [14]: inactive | outcome [15]: inactive | outcome [1]: inactive | Potency [2]: inactive | Potency [3]: inactive | Potency [4]: inactive | Potency [5]: inactive | Potency [6]: inactive | Potency [7]: inactive | Potency [8]: inactive | Potency [9]: inactive | Potency [10]: inactive | Potency [11]: inactive

CCCn1c(=O)c2[nH]c(C3CCCC3)nc2n(CCCOC(=O)c2ccc(S(=O)(=O)F)cc2)c1=O
outcome [13]: inactive | outcome [14]: inactive | outcome [15]: inactive | outcome [1]: inactive | Potency [2]: inactive | Potency [3]: inactive | Potency [4]: inactive | Potency [5]: 12.6 µM (active) | Potency [8]: inactive | Potency [10]: 11.2 µM (active)

CCN(CC)c1ncnc2c1ncn2[C@@H]1O[C@H](COP(=O)(O)OP(=O)(O)C(Br)(Br)P(=O)(O)O)[C@@H](O)[C@H]1O
outcome [1]: inactive | Potency [2]: inactive | Potency [3]: inactive | Potency [4]: inactive | Potency [5]: inactive | Potency [6]: inactive | Potency [7]: inactive | Potency [8]: inactive | Potency [9]: inactive | Potency [10]: inactive | Potency [11]: inactive | outcome [12]: inactive

Cc1sc2ccccc2c1CC1=NCCN1
outcome [13]: inactive | outcome [14]: inactive | outcome [15]: inactive | outcome [1]: inactive | Potency [2]: inactive | Potency [3]: inactive | Potency [4]: inactive | Potency [6]: 14.1 µM (active) | Potency [10]: 8.91 µM (active) | outcome [12]: inactive

CCOC(=O)c1ncn2c1[C@@H]1CCCN1C(=O)c1cc(OC)ccc1-2
outcome [1]: inactive | Potency [2]: inactive | Potency [3]: inactive | Potency [4]: inactive | Potency [5]: 7.94 µM (active) | Potency [6]: inactive | Potency [7]: inactive | Potency [8]: inactive | Potency [9]: inactive | Potency [11]: inactive

C[Se]C[C@H](N)C(=O)O
outcome [1]: inactive | Potency [2]: inactive | Potency [3]: inactive | Potency [4]: inactive | Potency [5]: inactive | Potency [6]: inactive | Potency [7]: inactive | Potency [8]: inactive | Potency [9]: inactive | Potency [10]: inactive | Potency [11]: inactive

NC(=O)COc1c(F)cc(SCCNS(=O)(=O)c2ccccc2)cc1F
outcome [13]: inactive | outcome [14]: inactive | outcome [15]: inactive | outcome [1]: inactive | Potency [2]: inactive | Potency [3]: inactive | Potency [4]: inactive | Potency [5]: inactive | Potency [6]: inactive | Potency [7]: inactive | Potency [8]: inactive | Potency [9]: inactive | Potency [11]: inactive
